Data on 1 sequence can be found in paper PMC7862700, “An all-to-all approach to the identification of sequence-specific readers for epigenetic DNA modifications on cytosine”.

Assay in all cases: DAPPL (digital affinity profiling via proximity ligation, sequencing); 10 mM Tris-HCl pH 7.5, 50 mM NaCl, 1 mM DTT, 4% glycerol, room temperature, 30 min; GST-TFs on glutathione beads, 16-mer random dsDNA library, 0.1% formaldehyde crosslink after washing; high values mean tight binding
For test [1], the target named is T1, FLI1 (Homo sapiens, UniProt Q01543 1-452).
T1 sequence: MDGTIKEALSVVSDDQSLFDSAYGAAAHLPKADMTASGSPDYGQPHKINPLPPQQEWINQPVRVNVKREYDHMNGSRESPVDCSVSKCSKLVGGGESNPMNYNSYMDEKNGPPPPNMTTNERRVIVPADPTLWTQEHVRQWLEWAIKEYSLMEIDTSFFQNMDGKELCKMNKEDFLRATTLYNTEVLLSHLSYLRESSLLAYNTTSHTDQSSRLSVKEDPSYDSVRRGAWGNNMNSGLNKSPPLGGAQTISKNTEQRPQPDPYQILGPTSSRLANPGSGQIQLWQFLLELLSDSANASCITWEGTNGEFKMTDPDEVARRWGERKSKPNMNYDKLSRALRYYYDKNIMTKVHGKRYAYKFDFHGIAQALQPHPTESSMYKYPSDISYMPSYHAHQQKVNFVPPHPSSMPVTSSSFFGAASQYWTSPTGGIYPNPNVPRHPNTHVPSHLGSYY
Particulars: protein: recombinant; tags: N-terminal GST; dsDNA, one strand shown. In outline: (§1)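 Pools of DNA-barcoded human transcription factors, expressed in yeast as GST fusions on glutathione beads and combined with a tag-only sample, were incubated with 200 nmole of a 16-mer random double-stranded DNA library. Incubation took 30 min at room temperature in Tris/NaCl/DTT/glycerol buffer and was followed by washing, 0.1% formaldehyde crosslinking, proximity ligation (BsaI/T4 ligase, 1 h, 37 °C), PCR amplification and sequencing on an Illumina NextSeq500. Binding signal is the ratio of a hexamer's read frequency for a factor to its frequency for the tag-only sample.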

Test [2] addresses T2, ELK1 (Homo sapiens, UniProt P19419 1-428).
T2 sequence: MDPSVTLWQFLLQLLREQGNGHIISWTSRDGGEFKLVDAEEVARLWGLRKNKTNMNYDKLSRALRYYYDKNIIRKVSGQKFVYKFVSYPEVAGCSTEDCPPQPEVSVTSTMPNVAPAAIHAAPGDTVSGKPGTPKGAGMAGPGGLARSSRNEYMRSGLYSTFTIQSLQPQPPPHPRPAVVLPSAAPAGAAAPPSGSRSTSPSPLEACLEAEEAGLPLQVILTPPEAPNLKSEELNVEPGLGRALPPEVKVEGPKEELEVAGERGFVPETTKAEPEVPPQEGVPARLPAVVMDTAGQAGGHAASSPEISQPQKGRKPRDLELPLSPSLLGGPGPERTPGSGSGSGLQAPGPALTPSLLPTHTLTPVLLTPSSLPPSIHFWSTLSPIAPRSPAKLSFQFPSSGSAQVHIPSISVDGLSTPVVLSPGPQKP
Particulars: protein: recombinant; tags: N-terminal GST; dsDNA, one strand shown. Put shortly: as §1

The target of test [3] is T3, GABPA (Homo sapiens, UniProt Q06546 1-454).
T3 sequence: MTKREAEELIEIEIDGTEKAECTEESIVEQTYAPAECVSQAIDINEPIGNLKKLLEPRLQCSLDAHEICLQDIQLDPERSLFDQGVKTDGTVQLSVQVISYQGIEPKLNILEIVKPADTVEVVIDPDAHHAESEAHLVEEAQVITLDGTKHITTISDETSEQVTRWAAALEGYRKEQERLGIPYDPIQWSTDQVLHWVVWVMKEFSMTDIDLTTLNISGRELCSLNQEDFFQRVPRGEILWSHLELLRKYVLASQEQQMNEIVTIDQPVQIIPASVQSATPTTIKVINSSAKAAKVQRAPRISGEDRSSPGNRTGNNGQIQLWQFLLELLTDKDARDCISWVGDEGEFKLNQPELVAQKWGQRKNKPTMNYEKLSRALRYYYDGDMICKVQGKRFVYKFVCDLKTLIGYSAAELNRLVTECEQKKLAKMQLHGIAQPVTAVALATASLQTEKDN
Particulars: protein: recombinant; tags: N-terminal GST; dsDNA, one strand shown. In outline:
as §1

Test [4] addresses T4, ERG (Homo sapiens, UniProt P11308 1-479).
T4 sequence: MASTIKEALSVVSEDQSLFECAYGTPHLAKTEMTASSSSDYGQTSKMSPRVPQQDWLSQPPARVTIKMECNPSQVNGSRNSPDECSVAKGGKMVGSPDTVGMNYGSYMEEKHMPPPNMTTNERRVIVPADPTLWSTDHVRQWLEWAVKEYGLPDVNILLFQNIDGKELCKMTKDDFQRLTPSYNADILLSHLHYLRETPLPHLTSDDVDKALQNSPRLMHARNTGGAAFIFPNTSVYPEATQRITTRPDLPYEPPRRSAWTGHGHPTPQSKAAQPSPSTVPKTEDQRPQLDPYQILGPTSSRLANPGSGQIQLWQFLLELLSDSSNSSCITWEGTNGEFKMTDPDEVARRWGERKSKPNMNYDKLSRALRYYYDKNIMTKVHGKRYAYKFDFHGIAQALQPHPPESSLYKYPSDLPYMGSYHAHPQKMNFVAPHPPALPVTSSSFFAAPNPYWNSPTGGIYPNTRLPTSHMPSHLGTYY
Particulars: protein: recombinant; tags: N-terminal GST; dsDNA, one strand shown. In outline:
as §1

Test [5] concerns the target ELF1 (Homo sapiens, UniProt P32519 1-619). Particulars: protein: recombinant; tags: N-terminal GST; dsDNA, one strand shown. In outline:
as §1

Test [6] addresses T5, EHF (Homo sapiens, UniProt Q9NZC4 1-300).
T5 sequence: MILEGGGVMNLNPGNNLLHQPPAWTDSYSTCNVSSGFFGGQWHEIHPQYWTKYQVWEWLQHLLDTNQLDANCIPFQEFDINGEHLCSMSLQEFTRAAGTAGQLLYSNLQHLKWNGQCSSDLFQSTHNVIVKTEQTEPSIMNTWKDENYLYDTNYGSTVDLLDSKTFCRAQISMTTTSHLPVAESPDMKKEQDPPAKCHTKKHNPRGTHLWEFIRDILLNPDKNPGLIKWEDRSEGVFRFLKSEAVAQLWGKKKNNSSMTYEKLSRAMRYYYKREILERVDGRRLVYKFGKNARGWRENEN
Particulars: protein: recombinant; tags: N-terminal GST; dsDNA, one strand shown. In outline:
as §1

Test [7] concerns the target SPIB (Homo sapiens, UniProt Q01892 1-262). The settings on record: protein: recombinant; tags: N-terminal GST; dsDNA, one strand shown. In outline: as §1
Test [8] addresses T6, ELK3 (Homo sapiens, UniProt P41970 1-407).
T6 sequence: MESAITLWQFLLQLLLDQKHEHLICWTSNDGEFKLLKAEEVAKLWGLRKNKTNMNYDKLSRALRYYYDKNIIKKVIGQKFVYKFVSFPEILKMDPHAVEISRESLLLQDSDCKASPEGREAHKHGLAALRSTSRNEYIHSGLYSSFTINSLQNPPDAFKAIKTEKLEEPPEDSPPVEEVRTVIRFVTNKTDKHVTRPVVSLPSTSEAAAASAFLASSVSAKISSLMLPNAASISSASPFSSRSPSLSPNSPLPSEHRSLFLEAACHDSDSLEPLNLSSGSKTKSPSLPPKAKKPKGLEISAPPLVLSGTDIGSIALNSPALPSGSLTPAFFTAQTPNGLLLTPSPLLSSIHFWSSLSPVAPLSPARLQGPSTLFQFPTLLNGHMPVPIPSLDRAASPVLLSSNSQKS
Particulars: protein: recombinant; tags: N-terminal GST; dsDNA, one strand shown. Put shortly: as §1

Test [9] has as its target T7, FEV (Homo sapiens, UniProt Q99581 1-238).
T7 sequence: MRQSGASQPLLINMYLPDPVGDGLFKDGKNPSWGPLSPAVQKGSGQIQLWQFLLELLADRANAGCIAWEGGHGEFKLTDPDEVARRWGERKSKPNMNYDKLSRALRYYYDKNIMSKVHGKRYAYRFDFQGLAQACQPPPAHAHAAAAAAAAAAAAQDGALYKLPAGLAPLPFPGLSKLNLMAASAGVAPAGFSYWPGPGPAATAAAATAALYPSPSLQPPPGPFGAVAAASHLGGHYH
The settings on record: protein: recombinant; tags: N-terminal GST; dsDNA, one strand shown. In outline:
as §1

The target in test [10] is ETV5 (Homo sapiens, UniProt P41161 1-510). Particulars: protein: recombinant; tags: N-terminal GST; dsDNA, one strand shown. In outline: as §1
Chain of ETV5 (P41161 whole entry): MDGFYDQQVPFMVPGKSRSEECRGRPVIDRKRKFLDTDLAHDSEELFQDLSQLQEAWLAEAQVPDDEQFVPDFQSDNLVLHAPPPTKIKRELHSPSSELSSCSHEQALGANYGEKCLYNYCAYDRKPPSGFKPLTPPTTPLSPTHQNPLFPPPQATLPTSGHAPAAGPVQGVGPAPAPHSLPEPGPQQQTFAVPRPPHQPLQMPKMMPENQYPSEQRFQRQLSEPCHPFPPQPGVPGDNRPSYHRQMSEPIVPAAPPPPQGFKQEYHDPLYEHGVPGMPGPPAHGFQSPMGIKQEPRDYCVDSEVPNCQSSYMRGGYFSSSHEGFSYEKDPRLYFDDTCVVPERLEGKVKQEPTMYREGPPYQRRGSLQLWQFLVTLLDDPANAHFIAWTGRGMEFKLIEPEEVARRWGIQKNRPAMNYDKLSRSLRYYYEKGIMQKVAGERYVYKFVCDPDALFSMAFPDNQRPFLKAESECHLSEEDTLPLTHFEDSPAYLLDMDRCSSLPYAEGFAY
Test [11] concerns the target HSF1 (Homo sapiens, UniProt Q00613 1-529). The settings on record: protein: recombinant; tags: N-terminal GST; chain copies: 3; dsDNA, one strand shown. Put shortly:
as §1

Test [12] addresses T8, SPIC (Homo sapiens, UniProt Q8N5J4 1-248).
T8 sequence: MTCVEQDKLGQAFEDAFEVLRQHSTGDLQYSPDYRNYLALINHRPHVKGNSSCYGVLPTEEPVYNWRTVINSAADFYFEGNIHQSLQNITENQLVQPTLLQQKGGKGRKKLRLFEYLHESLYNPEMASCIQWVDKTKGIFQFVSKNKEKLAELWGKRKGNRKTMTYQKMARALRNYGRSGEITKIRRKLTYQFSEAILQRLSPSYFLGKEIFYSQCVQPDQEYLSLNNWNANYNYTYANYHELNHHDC
The settings on record: protein: recombinant; tags: N-terminal GST; dsDNA, one strand shown. In outline: as §1

The target of test [13] is ELF4 (Homo sapiens, UniProt Q99607 1-663). Particulars: protein: recombinant; tags: N-terminal GST; dsDNA, one strand shown. Put shortly: as §1
Chain of ELF4 (Q99607 whole entry): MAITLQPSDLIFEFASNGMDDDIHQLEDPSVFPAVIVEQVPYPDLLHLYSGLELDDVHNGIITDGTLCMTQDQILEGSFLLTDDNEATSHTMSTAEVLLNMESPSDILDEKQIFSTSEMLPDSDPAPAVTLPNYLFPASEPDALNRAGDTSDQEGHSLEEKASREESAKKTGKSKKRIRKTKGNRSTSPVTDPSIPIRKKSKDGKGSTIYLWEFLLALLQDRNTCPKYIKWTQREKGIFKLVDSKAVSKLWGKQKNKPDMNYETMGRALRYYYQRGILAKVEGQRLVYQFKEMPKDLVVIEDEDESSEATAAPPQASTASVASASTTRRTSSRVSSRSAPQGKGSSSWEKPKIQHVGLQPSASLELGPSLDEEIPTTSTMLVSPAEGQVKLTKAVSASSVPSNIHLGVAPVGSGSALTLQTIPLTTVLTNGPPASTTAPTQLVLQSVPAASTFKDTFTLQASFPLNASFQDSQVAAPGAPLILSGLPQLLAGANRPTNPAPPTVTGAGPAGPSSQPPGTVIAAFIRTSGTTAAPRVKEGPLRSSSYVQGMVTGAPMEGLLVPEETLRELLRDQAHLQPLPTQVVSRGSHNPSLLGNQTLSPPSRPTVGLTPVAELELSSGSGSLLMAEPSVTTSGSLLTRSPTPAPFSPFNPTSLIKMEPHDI
In test [14] the target is T9, ELK4 (Homo sapiens, UniProt P28324-2 1-405).
T9 sequence: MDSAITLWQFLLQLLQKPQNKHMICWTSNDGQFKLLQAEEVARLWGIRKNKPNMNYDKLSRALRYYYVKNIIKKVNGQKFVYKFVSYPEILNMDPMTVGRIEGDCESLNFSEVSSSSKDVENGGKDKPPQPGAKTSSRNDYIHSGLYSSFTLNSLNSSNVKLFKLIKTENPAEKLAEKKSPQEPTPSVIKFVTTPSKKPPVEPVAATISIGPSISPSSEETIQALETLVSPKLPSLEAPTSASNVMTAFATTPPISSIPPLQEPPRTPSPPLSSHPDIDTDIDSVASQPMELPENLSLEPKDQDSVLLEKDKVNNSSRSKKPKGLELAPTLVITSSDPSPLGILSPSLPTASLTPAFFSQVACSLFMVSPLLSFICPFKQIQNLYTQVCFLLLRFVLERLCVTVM
Particulars: protein: recombinant; tags: N-terminal GST; dsDNA, one strand shown. In outline:
as §1

Test [15] concerns the target T10, ETV2 (Homo sapiens, UniProt O00321 1-342).
T10 sequence: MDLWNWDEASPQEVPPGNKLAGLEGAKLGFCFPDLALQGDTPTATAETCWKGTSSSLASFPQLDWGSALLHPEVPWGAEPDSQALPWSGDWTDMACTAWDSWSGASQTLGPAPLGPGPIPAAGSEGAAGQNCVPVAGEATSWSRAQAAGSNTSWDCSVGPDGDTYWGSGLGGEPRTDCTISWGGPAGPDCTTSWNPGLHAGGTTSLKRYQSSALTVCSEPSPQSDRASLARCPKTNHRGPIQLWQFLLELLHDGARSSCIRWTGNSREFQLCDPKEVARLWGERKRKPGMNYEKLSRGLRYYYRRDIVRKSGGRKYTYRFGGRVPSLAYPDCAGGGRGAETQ
The settings on record: protein: recombinant; tags: N-terminal GST; dsDNA, one strand shown. In outline: as §1

Test [16] has as its target T11, ELF3 (Homo sapiens, UniProt P78545 1-371).
T11 sequence: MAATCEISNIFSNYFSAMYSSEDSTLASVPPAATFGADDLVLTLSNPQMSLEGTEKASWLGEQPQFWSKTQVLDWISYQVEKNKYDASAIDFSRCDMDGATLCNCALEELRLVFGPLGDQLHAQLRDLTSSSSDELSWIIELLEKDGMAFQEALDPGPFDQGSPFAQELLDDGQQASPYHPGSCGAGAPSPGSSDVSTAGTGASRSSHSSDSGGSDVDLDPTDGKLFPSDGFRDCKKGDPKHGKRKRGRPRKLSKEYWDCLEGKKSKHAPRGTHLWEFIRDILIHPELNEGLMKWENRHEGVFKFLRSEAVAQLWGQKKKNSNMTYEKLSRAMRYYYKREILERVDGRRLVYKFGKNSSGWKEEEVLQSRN
Particulars: protein: recombinant; tags: N-terminal GST; dsDNA, one strand shown. In outline: as §1

Test [17] deals with CRX (Homo sapiens, UniProt O43186 1-299). Particulars: protein: recombinant; tags: N-terminal GST; dsDNA, one strand shown. In outline: as §1
Chain of CRX (O43186 whole entry): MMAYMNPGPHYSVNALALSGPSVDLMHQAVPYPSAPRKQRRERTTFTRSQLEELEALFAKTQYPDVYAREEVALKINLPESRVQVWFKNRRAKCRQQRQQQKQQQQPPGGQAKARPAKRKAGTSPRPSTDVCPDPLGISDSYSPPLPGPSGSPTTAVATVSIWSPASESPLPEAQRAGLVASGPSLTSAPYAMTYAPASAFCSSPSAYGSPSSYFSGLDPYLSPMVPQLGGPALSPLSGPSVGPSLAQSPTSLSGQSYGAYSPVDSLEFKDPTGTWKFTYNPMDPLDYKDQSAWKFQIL
Test [18] addresses ETV1 (Homo sapiens, UniProt P50549 1-477). The settings on record: protein: recombinant; tags: N-terminal GST; dsDNA, one strand shown. Put shortly: as §1

Chain of SPIB (Q01892 whole entry): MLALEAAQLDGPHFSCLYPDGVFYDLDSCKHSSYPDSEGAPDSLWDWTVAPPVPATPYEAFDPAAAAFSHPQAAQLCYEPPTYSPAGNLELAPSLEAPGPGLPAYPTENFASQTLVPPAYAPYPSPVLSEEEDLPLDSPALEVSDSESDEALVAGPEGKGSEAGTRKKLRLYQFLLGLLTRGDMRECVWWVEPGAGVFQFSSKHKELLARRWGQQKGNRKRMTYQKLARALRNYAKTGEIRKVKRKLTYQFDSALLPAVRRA
Chain of HSF1 (Q00613 whole entry): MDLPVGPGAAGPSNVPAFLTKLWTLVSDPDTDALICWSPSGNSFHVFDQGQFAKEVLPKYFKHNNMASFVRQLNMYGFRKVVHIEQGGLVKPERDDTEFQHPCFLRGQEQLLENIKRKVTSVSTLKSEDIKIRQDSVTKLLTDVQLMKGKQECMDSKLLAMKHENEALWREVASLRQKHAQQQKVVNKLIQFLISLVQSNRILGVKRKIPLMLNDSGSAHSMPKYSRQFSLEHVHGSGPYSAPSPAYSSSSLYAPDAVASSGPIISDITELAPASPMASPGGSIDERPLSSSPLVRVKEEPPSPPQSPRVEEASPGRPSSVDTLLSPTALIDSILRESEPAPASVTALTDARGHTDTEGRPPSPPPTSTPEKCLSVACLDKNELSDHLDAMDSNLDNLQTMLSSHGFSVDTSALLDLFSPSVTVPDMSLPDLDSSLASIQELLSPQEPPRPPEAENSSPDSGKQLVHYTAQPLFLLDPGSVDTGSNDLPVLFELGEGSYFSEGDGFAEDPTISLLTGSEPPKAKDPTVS
Chain of ELF1 (P32519 whole entry): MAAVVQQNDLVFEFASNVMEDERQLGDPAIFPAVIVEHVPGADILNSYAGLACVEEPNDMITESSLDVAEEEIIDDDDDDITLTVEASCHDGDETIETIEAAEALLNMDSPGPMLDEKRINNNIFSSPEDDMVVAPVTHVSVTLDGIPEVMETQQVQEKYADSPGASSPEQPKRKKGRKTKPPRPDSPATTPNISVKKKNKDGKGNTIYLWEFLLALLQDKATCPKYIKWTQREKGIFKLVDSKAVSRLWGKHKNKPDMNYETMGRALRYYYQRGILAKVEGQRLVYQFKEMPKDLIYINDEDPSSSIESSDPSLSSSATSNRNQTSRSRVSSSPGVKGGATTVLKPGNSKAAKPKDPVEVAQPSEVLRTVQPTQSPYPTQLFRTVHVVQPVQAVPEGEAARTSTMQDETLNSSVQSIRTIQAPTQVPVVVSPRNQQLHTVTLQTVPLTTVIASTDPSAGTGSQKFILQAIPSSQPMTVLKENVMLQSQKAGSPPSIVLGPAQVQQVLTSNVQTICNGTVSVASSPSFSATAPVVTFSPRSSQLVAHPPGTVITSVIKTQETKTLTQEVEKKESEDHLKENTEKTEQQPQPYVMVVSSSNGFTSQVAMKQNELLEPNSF
Chain of ETV1 (P50549 whole entry): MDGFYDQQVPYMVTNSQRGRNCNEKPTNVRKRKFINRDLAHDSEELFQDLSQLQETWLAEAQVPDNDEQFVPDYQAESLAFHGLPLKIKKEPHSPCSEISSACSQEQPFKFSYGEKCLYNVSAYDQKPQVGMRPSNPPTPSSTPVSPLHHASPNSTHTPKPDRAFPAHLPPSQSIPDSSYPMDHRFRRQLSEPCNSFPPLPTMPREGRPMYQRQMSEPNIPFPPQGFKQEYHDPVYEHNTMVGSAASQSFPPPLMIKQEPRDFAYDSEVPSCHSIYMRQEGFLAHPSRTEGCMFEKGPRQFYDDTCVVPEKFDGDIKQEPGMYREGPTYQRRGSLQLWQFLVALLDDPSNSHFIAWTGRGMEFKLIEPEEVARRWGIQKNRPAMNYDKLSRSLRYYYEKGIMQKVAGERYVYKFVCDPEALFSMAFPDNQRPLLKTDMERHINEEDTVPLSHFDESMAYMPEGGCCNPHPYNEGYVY

Regarding TACCTG, the binding signal was 1.13 fold enrichment (6-mer frequency, TF over GST control) in test [1]; 1.21 fold enrichment (6-mer frequency, TF over GST control) in [2]; 1.12 fold enrichment (6-mer frequency, TF over GST control) in test [3]; 1.17 fold enrichment (6-mer frequency, TF over GST control) in test [4]; 1.09 fold enrichment (6-mer frequency, TF over GST control) in [5]; 1.16 fold enrichment (6-mer frequency, TF over GST control) in test [6]. The binding signal in [7] is 1.25 fold enrichment (6-mer frequency, TF over GST control); in test [8], 1.15 fold enrichment (6-mer frequency, TF over GST control); in test [9] it was 1.11 fold enrichment (6-mer frequency, TF over GST control); in test [10], 1.19 fold enrichment (6-mer frequency, TF over GST control); in test [11] it was 1.04 fold enrichment (6-mer frequency, TF over GST control); in [12], 1.04 fold enrichment (6-mer frequency, TF over GST control). The binding signal was 1.14 fold enrichment (6-mer frequency, TF over GST control) in test [13]; 1.07 fold enrichment (6-mer frequency, TF over GST control) in test [14]; 1.14 fold enrichment (6-mer frequency, TF over GST control) in test [15]; 1.15 fold enrichment (6-mer frequency, TF over GST control) in test [16]; 1.11 fold enrichment (6-mer frequency, TF over GST control) in test [17]; 1.27 fold enrichment (6-mer frequency, TF over GST control) in test [18].
